Measured values taken from PubChem BioAssay (NCATS).
“And” between values parts separate entries of the source, which are not always exact repeats. Identical values can stand only once. Records with an inconclusive call do not appear. Where a call stands in place of a potency, no number is given. The source made the active and inactive calls. Calls come from the whole dose curve; as a rule, active = well fitted inhibition curve with a large enough effect; inconclusive = small, poorly fitted or top-dose-only effect; inactive = flat fitted curve, though single readings scatter. *1 amine or outer side, *2 acyl side, *3 side chain or, on linkers, in order; H or OH if unused. Where a SMILES comes first, the peptide text is derived from it. Bridges are numbered along the chain shown (N, C = ends). [ ]: non-standard residue; d: D form. The star is where a group is joined. X5 = NC1=N[C@@H]([C@H](N[*:1])C(=O)[*:2])C[C@H](O)N1; ΔAla(Z-3-ureido) = NC(=O)N/C=C(\N)C(=O)O; β3hOrn = NCCC[C@H](N)CC(=O)*; Dap = NC[C@H](N)C(=O)O

assay: P-glycoprotein substrates identified in KB-8-5-11 adenocarcinoma cell line, qHTS therapeutic library screen (AID 1346987); conditions: KB-8-5-11 (P-gp overexpressing) viability, CellTiter-Glo, 72 h; series mostly up to 44.5 µM; note: nearly all actives have a fitted effect of over 65% in size
Procedure, shortened: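 Human cervical adenocarcinoma KB-8-5-11 cells, selected in colchicine to over-express P-gp and assayed without it, were exposed for 72 h to titrated compounds. An ATP-based luminescent viability signal gave AC50.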
Potency is the fitted concentration of half-maximal effect.

| SMILES | Potency |
| --- | --- |
| FC(F)(F)C(F)(F)C(F)(F)C(F)(F)C(F)(F)F | inactive |
| Nc1nc(=O)n([C@@H]2CS[C@H](CO)O2)cc1F | inactive |
| OC[C@H]1OC([S-])[C@H](O)[C@@H](O)[C@@H]1O.[Au+] (some centres not stated) | inactive |
| Cc1cccc(C)c1NC(=O)C1CCCCN1C (configuration not stated) | inactive |
| O=C(O)COc1ccccc1/C=N/NC(=O)c1ccncc1 | inactive |
| NC(Cc1ccccc1)C(=O)O (configuration not stated) | inactive |
| C=O | inactive |
| CC1CCCC(C)N1NC(=O)c1ccc(Cl)c(S(N)(=O)=O)c1 (configuration not stated) | inactive |
| NC[C@H]1O[C@H](O[C@H]2[C@H](O)[C@@H](O[C@H]3O[C@H](CO)[C@@H](O)[C@H](N)[C@H]3O)[C@H](N)C[C@@H]2N)[C@H](O)[C@@H](O)[C@@H]1O | inactive |
| CCCOC(=O)c1ccccc1O | inactive |
| CCCCC/C=C\C/C=C\C/C=C\CCCCC(=O)O | inactive |
| CC(=NCc1ccccc1)c1ccccc1O | inactive |
| CCCCCCCCCCCCCCCCCC(=O)OC[C@@H](O)[C@H]1OC[C@H](O)[C@H]1O | inactive |
| NC(=O)CC[C@@H]1NC(=O)[C@H](Cc2ccccc2)NC(=O)[C@H](Cc2ccc(O)cc2)NC(=O)[C@@H](N)CSSC[C@@H](C(=O)N2CCC[C@H]2C(=O)N[C@@H](CCCN=C(N)N)C(=O)NCC(N)=O)NC(=O)[C@H](CC(N)=O)NC1=O | inactive |
| NCCC[C@H](N)CC(=O)N[C@H]1CNC(=O)[C@H]([C@H]2C[C@H](O)NC(N)=N2)NC(=O)/C(=C/NC(N)=O)NC(=O)[C@H](CO)NC(=O)[C@H](CO)NC1=O (β3hOrn-[Dap]SS[ΔAla(Z-3-ureido)][X5]; lactam 1-C) | inactive |
| O=c1[nH]c(=O)n([C@H]2C[C@H](O)[C@@H](CO)O2)cc1/C=C/Br | inactive |
| C[C@@H]1C/C=C/C=C/C=C/C=C/[C@H](O[C@@H]2O[C@H](C)[C@@H](O)[C@H](N)[C@@H]2O)C[C@@H]2O[C@](O)(C[C@@H](O)C[C@H]3O[C@@H]3/C=C/C(=O)O1)C[C@H](O)[C@H]2C(=O)O | inactive |
| CN1CCC(OC(=O)C(Oc2ccc(Cl)cc2)Oc2ccc(Cl)cc2)CC1 | inactive |
| CCCc1ccc(C(=O)O)cc1 | inactive |

| SMILES | Potency |
| --- | --- |
| CNC(=O)OCc1cccc(COC(=O)NC)n1 | inactive |
| Cc1ccc(S(=O)(=O)NCl)cc1 | inactive |
| CNC(=O)C[C@@H](N)C(=O)N[C@@H](C(=O)N[C@@H]1C(=O)N2[C@@H]1SC(C)(C)[C@@H]2C(=O)O)c1ccc(O)cc1 | inactive |
| CC(C)O | inactive |
| CN1C(=O)OC(C)(C)C1=O | inactive |
| O=P(O)(O)OC[C@H](O)CO | inactive |
| CC[C@@]1([C@@H]2O[C@@H]([C@H]3O[C@@](O)(CO)[C@H](C)C[C@@H]3C)C[C@@H]2C)CC[C@H]([C@]2(C)CC[C@]3(C[C@H](O)[C@@H](C)[C@@H]([C@@H](C)[C@@H](OC)[C@H](C)C(=O)O)O3)O2)O1 (stereo in doubt) | 6.51 µM (active) and 5.8 µM (active) |
| O=C(O)COc1ccc(CCNS(=O)(=O)c2ccccc2)s1 | inactive |
| CCCCC/C=C\CCC(=O)N[C@H]1[C@H](Oc2c3cc4cc2Oc2ccc(cc2Cl)[C@@H](O[C@@H]2O[C@H](CO)[C@@H](O)[C@H](O)[C@H]2NC(C)=O)[C@@H]2NC(=O)[C@H](NC(=O)[C@@H]4NC(=O)[C@H]4NC(=O)[C@@H](Cc5ccc(c(Cl)c5)O3)NC(=O)[C@H](N)c3ccc(O)c(c3)Oc3cc(O)cc4c3)c3ccc(O)c(c3)-c3c(O[C@H]4O[C@H](CO)[C@@H](O)[C@H](O)[C@@H]4O)cc(O)cc3[C@@H](C(=O)O)NC2=O)O[C@H](CO)[C@@H](O)[C@@H]1O | inactive |
| C[C@H](O)CN(C)C | inactive |
| O=C(NNCS(=O)(=O)O)c1ccncc1 | inactive |
| C[C@H]1[C@@H](OC(=O)CCC(=O)O)O[C@@H]2OC3(C)CC[C@H]4[C@H](C)CC[C@@H]1[C@@]24OO3 | 4.61 µM (active) |
| CCN(CC)C(=S)S | inactive |
| C=CCCCCCCCCC(=O)OC | inactive |
| CC(C)CN(C[C@@H](OP(=O)(O)O)[C@H](Cc1ccccc1)NC(=O)O[C@H]1CCOC1)S(=O)(=O)c1ccc(N)cc1 | inactive |
| O=C[C@H](O)[C@@H](O)[C@@H](O)[C@H](O)CO | inactive |
| C[C@H](CCC(=O)O)[C@H]1CC[C@H]2[C@@H]3[C@H](O)C[C@@H]4C[C@H](O)CC[C@]4(C)[C@H]3C[C@H](O)[C@]12C | inactive |
| CCCCC[C@H](O)/C=C/[C@H]1[C@H](O)CC(=O)[C@@H]1C/C=C\CCCC(=O)O | inactive |
